{
  "source": "the supplement of paper PMC11624193",
  "about": "“Coupling cellular drug-target engagement to downstream pharmacology with CeTEAM” (Nature Communications, 2024)",
  "note": "Counter-ions that a name gives are not always drawn.",
  "data": [
    {"biological_target": "PARP1 L713F-nLuc biosensor (HCT116) (UniProt P09874)", "sequence (P09874 whole entry L713F, looked up)": "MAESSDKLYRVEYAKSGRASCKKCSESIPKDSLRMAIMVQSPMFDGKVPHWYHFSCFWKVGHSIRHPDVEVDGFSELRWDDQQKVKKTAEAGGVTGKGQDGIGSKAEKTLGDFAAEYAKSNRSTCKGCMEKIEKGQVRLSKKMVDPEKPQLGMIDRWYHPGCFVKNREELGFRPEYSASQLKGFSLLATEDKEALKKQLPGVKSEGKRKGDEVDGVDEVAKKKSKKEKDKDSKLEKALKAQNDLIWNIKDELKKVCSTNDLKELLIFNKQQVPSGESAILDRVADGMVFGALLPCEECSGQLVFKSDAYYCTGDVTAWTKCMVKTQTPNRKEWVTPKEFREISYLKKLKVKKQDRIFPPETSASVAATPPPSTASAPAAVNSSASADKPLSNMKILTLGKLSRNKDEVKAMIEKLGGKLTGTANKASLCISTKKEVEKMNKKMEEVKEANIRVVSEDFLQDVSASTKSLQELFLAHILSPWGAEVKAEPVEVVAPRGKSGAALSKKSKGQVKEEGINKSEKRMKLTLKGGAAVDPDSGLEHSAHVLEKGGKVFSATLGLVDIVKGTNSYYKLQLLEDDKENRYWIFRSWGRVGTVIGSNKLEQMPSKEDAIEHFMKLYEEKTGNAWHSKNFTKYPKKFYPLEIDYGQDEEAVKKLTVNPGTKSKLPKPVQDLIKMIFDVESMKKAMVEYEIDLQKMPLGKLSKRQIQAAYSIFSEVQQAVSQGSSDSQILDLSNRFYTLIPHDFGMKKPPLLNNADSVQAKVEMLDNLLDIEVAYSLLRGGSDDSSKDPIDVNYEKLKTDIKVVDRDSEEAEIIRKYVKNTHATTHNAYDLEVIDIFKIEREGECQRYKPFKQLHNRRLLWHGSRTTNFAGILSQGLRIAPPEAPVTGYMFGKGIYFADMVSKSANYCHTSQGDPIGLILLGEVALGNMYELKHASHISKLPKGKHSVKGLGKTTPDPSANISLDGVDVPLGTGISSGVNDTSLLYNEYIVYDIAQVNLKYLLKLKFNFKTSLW", "assay": "PARP1 L713F-nLuc/akaLuc ratio relative to DMSO control (biosensor stabilization) (fold change); higher = more PARP1 biosensor stabilization (target engagement / stabilizer), active = hit call of the paper", "conditions": "stock concentration (mM; final µM = stock mM x 1): 10; 24 h;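 active = log2 fold change beyond 2 SD from the library mean after excluding viability outliers; inactive = within 2 SD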", "values": [
      {"smiles": "CS(=O)(=O)c1ccc(C(=O)Nc2ccc(Cl)c(-c3ccccn3)c2)c(Cl)c1", "note": "[Vismodegib (GDC-0449)]", "PARP1 L713F-nLuc/akaLuc ratio": "1.11 (inactive)"},
      {"smiles": "CC(C)Nc1cc(-c2c[nH]c(C(=O)N[C@H](CO)c3cccc(Cl)c3)c2)c(Cl)cn1", "PARP1 L713F-nLuc/akaLuc ratio": "0.364 (inactive)"},
      {"smiles": "Cc1ccc(C(=O)Nc2ccc(Oc3cc4cnn(C)c4cc3-c3cn[nH]c3)c(F)c2)c(=O)n1-c1ccc(F)cc1", "PARP1 L713F-nLuc/akaLuc ratio": "1.52 (inactive)"},
      {"smiles": "Cc1nc(F)ccc1-c1cc(Cn2ccn(C)c2=N)cc(C(=O)NCc2ccc(Cl)c(Cl)c2)c1", "PARP1 L713F-nLuc/akaLuc ratio": "0.928 (inactive)"},
      {"smiles": "O=c1sn(-c2cccc3ccccc23)c(=O)n1Cc1ccccc1", "note": "[Tideglusib]", "PARP1 L713F-nLuc/akaLuc ratio": "1.22 (inactive)"},
      {"smiles": "C[C@H]1CNCCCN1S(=O)(=O)c1cccc2cncc(F)c12", "note": "[Ripasudil (K-115) hydrochloride dihydrate]", "PARP1 L713F-nLuc/akaLuc ratio": "1.12 (inactive)"},
      {"smiles": "O=C1c2cccc(O)c2C(=O)c2c(O)cccc21", "note": "[Danthron]", "PARP1 L713F-nLuc/akaLuc ratio": "1.32 (inactive)"}
    ]}
  ]
}
